# Results published in PubChem BioAssay AID1159580 (chemical genetic matrix, 2015).
# Where “and” joins values, the source holds several entries; their conditions need not be identical. Equal entries are not always repeated. The campaign covered roughly 5,500 compounds. About 2,000 (36%) were called active. Not shown: some 18% with an inconclusive outcome. Cut-off read from the data, not from the text of the source: active = normalized growth mostly below about 0.91 (no sharp cut-off); inconclusive = no clear call, values can overlap the other calls; inactive = mostly above about 0.92. This is one part of the list.
# Assay: chemical genetic growth profiling, strain panel (AID 1159580);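 note: tested at 20 µM; growth read once vehicle control cultures reached saturation at 30 °C; 1 = growth at the plate median or of vehicle wells; lower values mean less growth of the strain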
# Settings: S. cerevisiae deletion strains, growth OD
smiles,measurement,setting,value
COc1ccc2c(c1)OC/C(=C/c1ccc(OC)c(OC)c1)C2=O,normalized growth,"locus YAL013W, strain DEP1, stronger effect = lower value",1.01 (inactive)
same,normalized growth,"locus YAL021C, strain ccr4, stronger effect = lower value",0.997 (inactive)
same,normalized growth,"locus YAL026C, strain drs2, stronger effect = lower value",0.891 (active)
same,normalized growth,"locus YAL030W, strain snc1, stronger effect = lower value",0.986 (inactive)
same,normalized growth,"locus YBL061C, strain skt5, stronger effect = lower value",1 (inactive)
same,normalized growth,"locus YBR009C, strain hhf1, stronger effect = lower value",0.803 (active)
same,normalized growth,"locus YBR021W, strain FUR4, stronger effect = lower value",0.873 (inactive)
same,normalized growth,"locus YBR023C, strain chs3, stronger effect = lower value",0.882 (active)
same,normalized growth,"locus YBR171W, strain sec66, stronger effect = lower value",0.978 (inactive)
same,normalized growth,"locus YBR229C, strain ROT2, stronger effect = lower value",0.981 (inactive)
same,normalized growth,"locus YBR231C, strain swc5, stronger effect = lower value",0.88 (active)
same,normalized growth,"locus YBR279W, strain paf1, stronger effect = lower value",0.946 (inactive)
same,normalized growth,"locus YCL011C, strain gbp2, stronger effect = lower value",0.905 (active)
same,normalized growth,"locus YCL016C, strain dcc1, stronger effect = lower value",0.856 (active)
same,normalized growth,"locus YCL029C, strain bik1, stronger effect = lower value",0.943 (inactive)
same,normalized growth,"locus YCL061C, strain MRC1, stronger effect = lower value",0.887 (active)
same,normalized growth,"locus YCL069W, strain vba3, stronger effect = lower value",0.873 (active)
same,normalized growth,"locus YCR088W, strain abp1, stronger effect = lower value",0.98 (inactive)
same,normalized growth,"locus YDL005C, strain med2, stronger effect = lower value",1.02 (inactive)
same,normalized growth,"locus YDL035C, strain GPR1, stronger effect = lower value",0.978 (inactive)
same,normalized growth,"locus YDL040C, strain nat1, stronger effect = lower value",0.974 (inactive)
same,normalized growth,"locus YDL074C, strain BRE1, stronger effect = lower value",0.928 (inactive)
same,normalized growth,"locus YDL101C, strain DUN1, stronger effect = lower value",0.95 (inactive)
same,normalized growth,"locus YDL185W, strain tfp1, stronger effect = lower value",0.987 (inactive)
same,normalized growth,"locus YDL192W, strain arf1, stronger effect = lower value",0.944 (inactive)
same,normalized growth,"locus YDR001C, strain nth1, stronger effect = lower value",0.983 (inactive)
same,normalized growth,"locus YDR069C, strain doa4, stronger effect = lower value",1.01 (inactive)
same,normalized growth,"locus YDR101C, strain arx1, stronger effect = lower value",0.963 (inactive)
same,normalized growth,"locus YDR137W, strain rgp1, stronger effect = lower value",0.682 (active)
same,normalized growth,"locus YDR159W, strain sac3, stronger effect = lower value",0.874 (inactive)
same,normalized growth,"locus YDR162C, strain NBP2, stronger effect = lower value",0.833 (active)
same,normalized growth,"locus YDR195W, strain ref2",1.1 (inactive)
same,normalized growth,"locus YDR297W, strain sur2, stronger effect = lower value",0.943 (inactive)
same,normalized growth,"locus YDR318W, strain mcm21, stronger effect = lower value",0.894 (active)
same,normalized growth,"locus YDR334W, strain swr1, stronger effect = lower value",0.974 (inactive)
same,normalized growth,"locus YDR335W, strain msn5, stronger effect = lower value",0.899 (active)
same,normalized growth,"locus YDR388W, stronger effect = lower value",0.958 (inactive)
same,normalized growth,"locus YDR392W, strain spt3, stronger effect = lower value",0.212 (active)
same,normalized growth,"locus YDR502C, strain sam2, stronger effect = lower value",0.893 (active)
same,normalized growth,"locus YEL003W, strain gim4, stronger effect = lower value",0.893 (active)
same,normalized growth,"locus YEL037C, strain rad23, stronger effect = lower value",0.984 (inactive)
same,normalized growth,"locus YEL061C, strain CIN8 (second series), stronger effect = lower value",0.863 (active)
same,normalized growth,"locus YEL061C, strain CIN8, stronger effect = lower value",0.911 (active)
same,normalized growth,"locus YER015W, strain faa2, stronger effect = lower value",0.936 (inactive)
same,normalized growth,"locus YER016W, strain bim1, stronger effect = lower value",1.03 (inactive)
same,normalized growth,"locus YER110C, stronger effect = lower value",0.945 (inactive)
same,normalized growth,"locus YER111C, strain swi4, stronger effect = lower value",1.01 (inactive)
same,normalized growth,"locus YER155C, strain BEM2 (second series), stronger effect = lower value",0.625 (active)
same,normalized growth,"locus YER155C, strain BEM2, stronger effect = lower value",0.962 (inactive)
same,normalized growth,"locus YER167W, strain BCK2, stronger effect = lower value",0.947 (inactive)
same,normalized growth,"locus YFR010W, strain ubp6, stronger effect = lower value",0.986 (inactive)
same,normalized growth,"locus YGL078C, strain dbp3, stronger effect = lower value",0.976 (inactive)
same,normalized growth,"locus YGL086W, strain mad1, stronger effect = lower value",0.9 (active)
same,normalized growth,"locus YGL167C, strain pmr1, stronger effect = lower value",1.06 (inactive)
same,normalized growth,"locus YGL173C, strain kem1, stronger effect = lower value",0.984 (inactive)
same,normalized growth,"locus YGL227W, strain vid30, stronger effect = lower value",0.986 (inactive)
same,normalized growth,"locus YGL240W, strain doc1, stronger effect = lower value",0.852 (active)
same,normalized growth,"locus YGL248W, strain PDE1, stronger effect = lower value",0.916 (inactive)
same,normalized growth,"locus YGL253W, strain hxk2, stronger effect = lower value",0.764 (active)
same,normalized growth,"locus YGR135W, strain pre9, stronger effect = lower value",0.914 (inactive)
same,normalized growth,"locus YGR252W, strain gcn5, stronger effect = lower value",0.799 (inactive)
same,normalized growth,"locus YHR013C, strain ard1, stronger effect = lower value",0.862 (inactive)
same,normalized growth,"locus YHR027C, strain rpn1, stronger effect = lower value",0.979 (inactive)
same,normalized growth,"locus YHR030C, strain SLT2, stronger effect = lower value",0.838 (active) and 0.944 (inactive)
same,normalized growth,"locus YHR079C, strain IRE1 (second series), stronger effect = lower value",0.979 (inactive)
same,normalized growth,"locus YHR079C, strain IRE1, stronger effect = lower value",0.952 (inactive)
same,normalized growth,"locus YHR094C, strain hxt1, stronger effect = lower value",0.969 (inactive)
same,normalized growth,"locus YHR129C, strain ARP1, stronger effect = lower value",0.867 (active)
same,normalized growth,"locus YHR142W, strain chs7, stronger effect = lower value",0.668 (active)
same,normalized growth,"locus YHR200W, strain rpn10, stronger effect = lower value",0.969 (inactive)
same,normalized growth,"locus YIL066C, strain RNR3, stronger effect = lower value",0.832 (active)
same,normalized growth,"locus YIL073C, strain SPO22, stronger effect = lower value",0.833 (inactive)
same,normalized growth,"locus YIL125W, strain kgd1, stronger effect = lower value",0.973 (inactive)
same,normalized growth,"locus YIR030C, strain dcg1, stronger effect = lower value",0.978 (inactive)
same,normalized growth,"locus YJL092W, strain hpr5, stronger effect = lower value",0.97 (inactive)
same,normalized growth,"locus YJL095W, strain BCK1 (second series), stronger effect = lower value",0.864 (active)
same,normalized growth,"locus YJL095W, strain BCK1, stronger effect = lower value",0.733 (active) and 0.959 (inactive)
same,normalized growth,"locus YJL115W, strain asf1, stronger effect = lower value",0.98 (inactive)
same,normalized growth,"locus YJL129C, strain trk1, stronger effect = lower value",0.929 (inactive)
same,normalized growth,"locus YJL134W, strain LCB3, stronger effect = lower value",0.996 (inactive)
same,normalized growth,"locus YJL154C, strain vps35, stronger effect = lower value",0.993 (inactive)
same,normalized growth,"locus YJL164C, strain tpk1, stronger effect = lower value",0.852 (active)
same,normalized growth,"locus YJL166W, strain qcr8, stronger effect = lower value",0.756 (active)
same,normalized growth,"locus YJL168C, strain set2, stronger effect = lower value",0.965 (inactive)
same,normalized growth,"locus YJL187C, strain SWE1 (second series), stronger effect = lower value",0.937 (inactive)
same,normalized growth,"locus YJL187C, strain SWE1, stronger effect = lower value",0.973 (inactive)
same,normalized growth,"locus YJR043C, strain POL32, stronger effect = lower value",0.915 (inactive)
